Among the test systems are DU-145 prostate; K-562 leukemia; MALME-3M melanoma; MDA-MB-231 breast; RXF 393 renal; SF-268 CNS; SF-295 CNS; SF-539 CNS; UACC-257 melanoma; M14 melanoma; HCT-15 colon; HT29 colon; SNB-75 CNS; U251 CNS; PC-3 prostate; SK-MEL-5 melanoma; UACC-62 melanoma; LOX IMVI melanoma; SNB-19 CNS; SK-MEL-28 melanoma.
Common to all, as to experiment: NCI-60 one-dose screen, 48 h (100 = growth as untreated, 0 = no growth, -100 = all killed)
Common to all, as to conditions: 10 µM unless noted

Each structure is given as a SMILES string. This is part of a sample that, as a whole, favours compounds with a hit. Of some 83,000 tested, about 20% had one in any assay.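 Results are percent growth after 48 hours of single-concentration exposure. 100 means growth as in untreated cells, lower positive values show inhibition; negative values down to -100 show cell death.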 Values without a mark were called inactive. The source made the active and inactive calls. Rule for the calls: active = growth percent below 10; inactive = the rest.

As to `O=C(NNc1cnccn1)c1nc2cc(F)ccc2n2cccc12`, the growth with DU-145 prostate was 25.7%; in the assay on K-562 leukemia, 10.8%; in the assay with MALME-3M melanoma, 11%; in the assay with MDA-MB-231 breast, 27.5%; with RXF 393 renal it was 9.53% (active); in the assay with SF-268 CNS, 26%. In addition, the growth was 12.9% in the assay with SF-295 CNS; 5.57% (active) with SF-539 CNS; -9.5% (active) in the assay on UACC-257 melanoma; 5.33% (active) in the assay with M14 melanoma; 25.7% with HCT-15 colon; 27.9% with HT29 colon. Also, the growth with SNB-75 CNS is 41.1%; in the assay on U251 CNS, 14%; with PC-3 prostate, 29.4%; with SK-MEL-5 melanoma, -48.2% (active); with UACC-62 melanoma, -21.1% (active); in the assay on LOX IMVI melanoma, -53.5% (active).

As to `O=c1nc(-c2ccccc2)c2cc(-c3ccc(C(F)(F)F)nc3)ccc2[nH]1`, the growth with DU-145 prostate was 103%; with K-562 leukemia, 103%; in the assay on MALME-3M melanoma it was 111%; in the assay with MDA-MB-231 breast, 91.9%; in the assay with RXF 393 renal it was 105%; in the assay on SF-268 CNS, 98.1%. Further, the growth was 103% in the assay on SF-295 CNS; 93.2% with SF-539 CNS; 109% with UACC-257 melanoma; 98.6% with M14 melanoma; 97.8% in the assay on HCT-15 colon; 111% in the assay on HT29 colon. The growth was 117% in the assay on SNB-75 CNS; 101% in the assay on SNB-19 CNS; 94.8% in the assay on SK-MEL-5 melanoma; 97.3% in the assay on UACC-62 melanoma; 93.1% in the assay with LOX IMVI melanoma; 108% in the assay on SK-MEL-28 melanoma.

On to `COc1cccc(Nc2ncnc3cc(NC(=O)CCl)ccc23)c1`, for which the growth was -74% (active) in the assay on DU-145 prostate; -9.78% (active) in the assay on K-562 leukemia; -85.3% (active) in the assay on MALME-3M melanoma; -69.4% (active) with MDA-MB-231 breast; -90.2% (active) with RXF 393 renal; -57.5% (active) with SF-268 CNS. Besides, the growth in the assay with SF-295 CNS is -19% (active); in the assay with SF-539 CNS, -89.1% (active); with UACC-257 melanoma it was 14%; with M14 melanoma it was -78.4% (active); with HCT-15 colon it was -43.2% (active); in the assay on HT29 colon, -79.5% (active). The growth in the assay with SNB-75 CNS was -79.9% (active); in the assay on SNB-19 CNS, -38.6% (active); with PC-3 prostate, -80.3% (active); in the assay with SK-MEL-5 melanoma, -85.8% (active); in the assay on UACC-62 melanoma, -67.5% (active); in the assay on LOX IMVI melanoma, -74.6% (active). In addition, in the assay with SK-MEL-28 melanoma, the growth was -33.7% (active).

For the compound `N#Cc1c(-c2ccccc2)nc(SCC(O)CN2CCOCC2)nc1N1CCOCC1` (stereo not given), the growth in the assay on DU-145 prostate was 61.7%; in the assay with K-562 leukemia, 90%; with MALME-3M melanoma, 23.1%; in the assay with MDA-MB-231 breast, 77.3%; in the assay with RXF 393 renal it was 72.5%; in the assay with SF-268 CNS, 62.3%. For the same compound, the growth with SF-295 CNS was 43.6%; in the assay with SF-539 CNS it was 56.6%; with UACC-257 melanoma, 17.1%; with M14 melanoma, 59.9%; in the assay on HCT-15 colon it was 80.1%; in the assay with HT29 colon, 68.5%. For the same compound, the growth in the assay with SNB-75 CNS was -4.63% (active); with U251 CNS it was 81.4%; with PC-3 prostate, 56.5%; in the assay with SK-MEL-5 melanoma, 66.6%; in the assay on UACC-62 melanoma, 42.9%; in the assay on LOX IMVI melanoma, 78%. In the assay on SK-MEL-28 melanoma, the growth was 59.9%.

Consider `C=C1C(=O)O[C@H]2[C@H]1CC/C(CNC(=O)c1c[nH]c3ccc(F)cc13)=C\CC[C@@]1(C)O[C@@H]21`, for which the growth is -58.5% (active) in the assay on DU-145 prostate; -19.3% (active) in the assay with K-562 leukemia; -2.58% (active) with MALME-3M melanoma; 11.7% in the assay on MDA-MB-231 breast; -84.9% (active) in the assay with RXF 393 renal; 42.8% in the assay on SF-268 CNS. The growth is 67.7% in the assay on SF-295 CNS; -42.6% (active) with SF-539 CNS; -68.4% (active) in the assay with UACC-257 melanoma; -26.1% (active) with M14 melanoma; -69.6% (active) with HCT-15 colon; -59.5% (active) in the assay with HT29 colon. The growth in the assay on SNB-75 CNS was 45%; in the assay on U251 CNS, 31.7%; in the assay on PC-3 prostate it was 31.8%; with SK-MEL-5 melanoma, 61.4%; with UACC-62 melanoma, -37.3% (active); in the assay with LOX IMVI melanoma, -88.4% (active). Moreover, the growth with SK-MEL-28 melanoma is -24.3% (active).

`COc1cc(C(=O)n2nc(N3CCOCC3)c3cc(-n4cccc4)ccc32)cc(OC)c1OC`: the growth was 61.2% in the assay on DU-145 prostate; 52.4% with K-562 leukemia; 87.1% in the assay with MALME-3M melanoma; 54.9% with MDA-MB-231 breast; -9.27% (active) with RXF 393 renal; 76.8% in the assay with SF-268 CNS. Further, the growth in the assay on SF-295 CNS was 71.8%; in the assay on SF-539 CNS, 79.9%; in the assay on UACC-257 melanoma it was 103%; in the assay on M14 melanoma, 52.7%; in the assay with HCT-15 colon, 17.6%; with HT29 colon, 62.4%. In addition, the growth is 49.8% with SNB-75 CNS; 68.7% with U251 CNS; 38% with PC-3 prostate; 64.3% in the assay with SK-MEL-5 melanoma; 73.1% in the assay with UACC-62 melanoma; 88.7% with LOX IMVI melanoma. In addition, the growth with SK-MEL-28 melanoma is 72.7%.

For `O=C(O)COc1ccc(Cl)c(Cl)c1`, the growth in the assay with DU-145 prostate was 126%; in the assay with K-562 leukemia, 109%; in the assay with MALME-3M melanoma it was 124%; in the assay on MDA-MB-231 breast, 115%; in the assay on RXF 393 renal it was 108%; in the assay with SF-268 CNS it was 117%. In addition, the growth with SF-295 CNS was 103%; in the assay on SF-539 CNS it was 104%; in the assay on UACC-257 melanoma, 104%; with M14 melanoma, 112%; with HCT-15 colon, 111%; in the assay with HT29 colon, 112%. The growth in the assay with SNB-75 CNS is 107%; with SNB-19 CNS it was 117%; with PC-3 prostate, 100%; in the assay with SK-MEL-5 melanoma, 105%; in the assay on UACC-62 melanoma it was 104%; in the assay on LOX IMVI melanoma it was 97.9%. The growth in the assay on SK-MEL-28 melanoma was 116%.

In the case of `CC1C=CC(OC(=O)C(C)(O)CCC(O)(C(=O)OC2CC(O)C(C(C)C)CC2(C)O)C(C)C)(C(C)C)CC1` (stereo not given), the growth in the assay on DU-145 prostate was -89% [4.63 µM] (active); with K-562 leukemia, -61.1% [4.63 µM] (active); in the assay on MALME-3M melanoma, -71.5% [4.63 µM] (active); in the assay on MDA-MB-231 breast, -59.7% [4.63 µM] (active); in the assay on RXF 393 renal, -87.3% [4.63 µM] (active); in the assay on SF-268 CNS, -43.9% [4.63 µM] (active). Moreover, the growth with SF-295 CNS is -86.9% [4.63 µM] (active); in the assay with SF-539 CNS, -95.5% [4.63 µM] (active); in the assay on UACC-257 melanoma it was -88% [4.63 µM] (active); with M14 melanoma, -74.8% [4.63 µM] (active); with HCT-15 colon it was -68.5% [4.63 µM] (active); in the assay with HT29 colon, -39.6% [4.63 µM] (active). For the same compound, the growth in the assay on SNB-75 CNS was -45.9% [4.63 µM] (active); with U251 CNS, -94.2% [4.63 µM] (active); in the assay with PC-3 prostate, -84.9% [4.63 µM] (active); in the assay with SK-MEL-5 melanoma, -99.8% [4.63 µM] (active); in the assay on UACC-62 melanoma, -88.9% [4.63 µM] (active); with LOX IMVI melanoma, -88.4% [4.63 µM] (active). In addition, the growth with SK-MEL-28 melanoma is -96.9% [4.63 µM] (active).

For the origin of these results see PubChem BioAssay (NCI).
